Consider 89 compounds from ChEMBL document CHEMBL3988442, “University of Dundee, Small-Polar-MMV Screening Library” (2021).

Screen size: about 69,000 compounds; about 950 (1.4%) showed an effect of 50% or more. This excerpt belongs to a sample that is enriched for strong results.

The test has as its system Mycobacterium tuberculosis. In words: Cornell M. t heat shock assay. Further: in the data most compounds retested in dose-response had high values. The class given is functional, organism-based. Also noted: dose or concentration left out as unconfirmed.
For `CC(OCC1CC1)C(=O)Nc1ccn(Cc2ccccc2)n1` (centres undefined), the “Percent Effect” value was -11.4%.
Then `Cc1cc(N2CCC(c3nnc(CN(C)C)n3C3CC3)CC2)ccn1`, with -0.4086%; and `Cc1nc(CN(C)C2CCN(Cc3nc4ccccc4n3C)C2)no1` (centres undefined), with 69.83%.
Then `Cn1c(C2CC2)nc2c1CCN(Cc1nc(-c3ccsc3)no1)C2`, with 13.01%; and `O=C(NC1CCS(=O)(=O)C1)c1cn(C2CC2)c(=O)c2ccccc12` (centres undefined), with 62.62%; and `Cc1ccn(-c2ccccc2NCc2cscn2)n1`, with -34.26%.
For the compound `COCCN(C)c1ccc(NCc2cccnc2)nc1`, the “Percent Effect” value was 21.66%.
Next, `CCc1c(C)sc(NC(=O)CN2CCOCC2)c1C(=O)OC`: 24.22%; `O=C(CCc1ccco1)Nc1cccc(S(=O)(=O)C(F)F)c1`: 70%.
Next, `Cc1cnn(CC2CN(Cc3nc(N)c4ccccc4n3)CCO2)c1` (centres undefined): 8.088%.
Then `CCN1C[C@H]2[C@@H](C1)N(S(=O)(=O)c1ccccc1)CC[C@H]2OC.O=C(O)C(F)(F)F`, with 4.433%; and `CCCC1CCCN(Cc2csc(-c3cnn(C)c3)n2)CC1` (centres undefined), with 101.6%.
Turning to `CNc1cc(C2CN(Cc3scnc3C)CCO2)nc(C)n1` (centres undefined), the “Percent Effect” value is recorded as 67.88%.
Then `O=C(CSCC1CC1)N1CCCC(c2nccn2Cc2ccccn2)C1` (centres undefined), with -24.76%; and `Cc1cc(=O)[nH]c(-n2nc(C)c(CCC(=O)NCc3cccs3)c2C)n1`, with 102.2%.
Next, `CCc1c(C(=O)N2C[C@H]3CC[C@@H]2CN(c2cnccn2)C3)csc1C`: -16.87%.
Then `CC(C(N)=O)N(C)CCCc1cc(-c2ccc(F)cc2)n(C)n1` (centres undefined), with 22.06%; and `CCOC1CC2(CCN(C(=O)COC)CC2)c2cc(C)ccc21` (centres undefined), with -4.26%.
Regarding `Cc1nc(N(C)C)nc2c1COCC21CCN(CC2CC2)C1.O=C(O)C(F)(F)F` (centres undefined), the “Percent Effect” value is given as 4.702%.
Next, `CCNC(=O)NCc1nn(CCN2CCCC2)c(=O)c2ccccc12`: 41.46%; `COc1cccc(C(=O)N2C[C@H]3CC[C@@H]2CN(Cc2cscn2)C3)c1`: -27.99%; `Cn1cnc2c1CCN(CCCc1ccccc1)C2`: 8.155%.
Then `CCOC(=O)CNC(=O)C1OC(c2ccccc2)=NN1C(C)=O` (centres undefined), with 54.14%.
Then `Cc1ccc2c(c1)OCCCC2NC1CCN(C)CC1` (centres undefined), with 11.02%; and `CC(C)N(C(=O)Cn1c(-c2ccco2)cc2cccnc21)C(C)C.Cl`, with 22.85%; and `CS(=O)(=O)N[C@@H]1CN(C(=O)c2cc3ccccc3s2)C[C@H]1O`, with 101.8%.
As for `Cc1nn(C)c2c(=O)n(CC(=O)NCc3ccc(N(C)C)cc3)ccc12`, the “Percent Effect” value stood at 2.829%.
Then `O=C(O)C(F)(F)F.O=C(c1cnccn1)N1C[C@@H]2C[C@@H](c3nc(C4CC4)cs3)O[C@@H]2C1`, with 1.274%; and `O=C(NCCc1cccnc1)c1nc2c(s1)CCCN2C(=O)C1CC1.O=C(O)C(F)(F)F`, with 31.31%; and `CCC1CN(C(=O)c2csc3nc(-c4ccc(Cl)cc4)cn23)CCN1` (centres undefined), with 59.48%.
On to `O=C(CCC1CCCO1)NCCCC(=O)Nc1ccc(Cl)cc1` (centres undefined), for which the “Percent Effect” value is 104.2%.
Next, `Cc1cc(C)n(C2=NC(NCCC(C)C)c3c(sc4c3CCCC4)N2)n1` (centres undefined): 11.87%; `COc1ccc(CN2C[C@@H]3OCCN(CCN(C)C)[C@@H]3C2)cc1.O=C(O)C(F)(F)F.O=C(O)C(F)(F)F.O=C(O)C(F)(F)F`: -21.44%; `CNC(=O)N1C[C@H]2C[C@H](C(=O)Nc3cccnc3)[C@@H](C1)O2.O=C(O)C(F)(F)F`: -3.973%.
Then `Cc1c(NCc2ccccc2C#N)cccc1-n1cnnn1`, with 16.44%.
Next, `CCCN1CCC2(CC1)CN(C(=O)c1cccnc1)c1ccc(F)cc12.O=C(O)C(F)(F)F.O=C(O)C(F)(F)F`: 1.02%; `CN(C)C(=O)N1C[C@@H]2CC[C@H](C1)N(Cc1nnc(-c3ccco3)o1)C2`: 3.686%.
For the compound `CN(C)C(=O)CO[C@H]1CN(Cc2ccsc2)[C@@H]2COC[C@H]12.O=C(O)C(F)(F)F`, the “Percent Effect” value is reported as 37.89%.
Then `Cl.O=C(C1CCC1)N1C[C@@H](c2ccsc2)[C@@H]2CN(C3CCCC3)CC[C@@H]21`, with -4.778%; and `NC(CC1CCCC1)c1ccc(Oc2ccccc2)cc1` (centres undefined), with 102.825%; and `Cl.N[C@@H](Cc1ccccc1)c1nnc(S(=O)(=O)Cc2cccc(Cl)c2)o1`, with -4.264%.
Then `O=C(NCC1CC1)C1CN(Cc2ccncc2)Cc2ccnn2C1.O=C(O)C(F)(F)F.O=C(O)C(F)(F)F.O=C(O)C(F)(F)F` (centres undefined), with -17.14%; and `CN(C)c1ccnc(C2CCCN2)n1.Cl` (centres undefined), with -9.101%.
`CC(=O)c1c(C)nn(CC(=O)Nc2ccc(F)cc2)c1C`: the “Percent Effect” value is recorded as 21.2%.
Next, `CN1CCOCC12CCN(C(=O)C1CCC1)CC2.O=C(O)C(F)(F)F`: 6.181%.
Then `CCc1c(C)sc2ncnc(N3CC[C@@H](N4CCC(O)CC4)[C@H](O)C3)c12`, with 10.29%.
Then `c1ccc2c(c1)OCCCC2NCc1nnc2n1CCCCC2` (centres undefined), with 7.956%.
In the case of `Cn1nc(C(=O)N2CCOCC2)cc1C(=O)Nc1ccc(Cl)cc1Cl`, the “Percent Effect” value is reported as 13.26%.
Next, `NC(=O)N1C[C@H]2CN(Cc3nccs3)C[C@H]2C1.O=C(O)C(F)(F)F`: -3.349%.
Then `Cc1nc(C2(O)CCCNCC2)sc1CCOc1ccccc1Cl.Cl` (centres undefined), with -14.1%.
Next, `CC(C)CC(=O)Nc1ccc2c(c1)ncn2CC(=O)NCCN(C)C`: 65.51%; `COCC1CN(Cc2cnn(C)c2)Cc2nn(C)cc21.O=C(O)C(F)(F)F` (centres undefined): -8.537%.
`COCCN1CCc2c(cnc(-c3ccoc3)c2C(=O)O)C1.O=C(O)C(F)(F)F`: the “Percent Effect” value was determined as -43.35%.
Next, `Cn1ccnc1CN1CCC2(CC1)COC2.O=C(O)C(F)(F)F`: 6.701%; `CCCC(=O)N(CCCN1CCOCC1)c1nc2c(C)ccc(Cl)c2s1.Cl`: 99.14%.
Next, `Cc1ccc(N2CCO[C@H]3CN(Cc4ccc(F)cc4)C[C@H]32)nn1.O=C(O)C(F)(F)F.O=C(O)C(F)(F)F`: -13.42%; `O=C(N1CCCC1)N1CCc2onc(COc3cccnc3)c2C1.O=C(O)C(F)(F)F`: -4.712%; `Cc1cc(-c2nccs2)nc(C2CCN(Cc3ccncc3)CC2)n1.Cl`: -12.67%.
Next, `CCc1ccc2c(C3CN(C(C)=O)C3)ncn2c1`: -5.457%.
Consider `Cc1cc(CN(C)CCN(C)c2ccccc2)no1`, for which the “Percent Effect” value was 0.1875%.
Take `Cc1c(NCc2cccc(C#N)c2)cccc1S(=O)(=O)NC1CC1`: the “Percent Effect” value is listed as 50.22%.
Next, `CNC(=O)c1cccc(CNC(C)c2cc(C)ccc2OC(F)F)c1` (centres undefined): -18.66%.
Then `Cc1nc(CN2CCCCC2Cn2cncn2)nc2ccccc12` (centres undefined), with -16.52%; and `Cc1nc(-c2cncnc2C2CCCNC2)no1.Cl.Cl` (centres undefined), with -15.54%; and `Cc1noc(C)c1CCC(=O)NCCc1cccs1`, with 11.5%.
Then `CCc1cc(NCCCNS(C)(=O)=O)nc(-c2ccccn2)n1`, with 56.84%.
As to `Cc1ccc(N2CCC(N3C[C@@H](CN(C)C)[C@@H](CO)C3)CC2)cc1`, the “Percent Effect” value is given as -10.07%.
Next, `Cc1ccc(CN2CCC3(CCCN(Cc4ccc(F)c(F)c4)C3)C2)o1` (centres undefined): 10.97%.
In the case of `O=C(NCC1CC1)[C@@H]1C[C@@H]2CCN(Cc3ccoc3)C[C@@H]2O1`, the “Percent Effect” value is on record as -11.78%.
Next, `NCCc1c(-c2ccccc2)[nH][nH]c1=O.O=C(O)C(=O)O`: -25.01%; `OCC1(CC2CCCCO2)CCN(c2cnc3ccccc3n2)CC1` (centres undefined): 103.4%; `CC[C@]12CN3C[C@](C)(CN(C1)C3c1[nH]c(=O)[nH]c(=O)c1C)C2=O` (some centres undefined): 68.87%.
Then `CNC(=O)NC(=O)CCN1CCN(c2nccs2)CC1`, with 23.87%; and `Nc1ncccc1CN1C[C@@H]2CC[C@H](C1)N(CC1CC1)C2=O`, with -11.72%; and `O=C(Cc1cnccn1)N1C[C@H]2CC[C@@H]1CN(Cc1cscn1)C2`, with -4.902%.
Take `CCN(C(=O)c1nc2c(s1)CCCN2Cc1ccccc1)C(C)C`: the “Percent Effect” value is listed as 52.41%.
For the compound `CN(C)c1ncc2c(c1C(=O)O)CCN(Cc1ccco1)C2.O=C(O)C(F)(F)F.O=C(O)C(F)(F)F`, the “Percent Effect” value is on record as 10.22%.
Next, `CCN(CC)C(=O)CSc1nnc(CCNC(=O)OC(C)(C)C)o1`: 3.451%; `COc1ccc(CNCc2ccnc(N3CCCC3)c2)c(OC)c1.Cl`: 15.53%.
Then `O=C(O)C(F)(F)F.O=C(O)C(F)(F)F.c1cncc(OC[C@]23COC[C@H]2CN(Cc2ccsc2)C3)c1`, with -29.89%.
Take `CS(=O)(=O)N1CCN(c2ccnc(N3CCCC3)n2)CC1`: the “Percent Effect” value is reported as 3.373%.
Next, `O=C(NCc1ccco1)Nc1cccc(S(=O)(=O)C(F)F)c1`: 31.42%; `c1ncn(CC2CCCN2Cc2cn3ccsc3n2)n1` (centres undefined): -23.29%.
For the compound `O=C(NCCCNc1ccc(C(F)(F)F)cn1)c1ccccc1`, the “Percent Effect” value is 26.28%.
Then `Cc1nc(-c2cc(Cl)c3c(c2)CC(CN)O3)c[nH]1` (centres undefined), with 42.51%; and `Cn1cc(-c2nc(CN3CCc4c(ncn4C)C3)cs2)cn1`, with -15.5%; and `CC(C)N1CCN(c2ccc3ccc(C(=O)NC4CCCC4)cn23)CC1.O=C(O)C(F)(F)F`, with 67.57%.
Then `CNc1cncc(C2CCCN2Cc2ccn(C)n2)n1` (centres undefined), with -19.6%.
Then `Cc1ccccc1-n1cc(-c2ccnc(N3CCCC(O)C3)n2)cn1` (centres undefined), with 0.7216%.
